Measurements published in publication PMC4336329 (PLoS ONE, 2015).
About 14,000 (4.5%) of roughly 310,000 compounds showed an effect of 50% or more. Effects have a minus sign here. For the sample, strong results were picked, then their nearest neighbours and some compounds at random.

The compounds below were run against human ether-à-go-go-related gene (hERG) potassium channel (human, UniProt Q12809) (assay: primary screen, population patch clamp on CHO cells stably expressing hERG; higher = less effect of the substance).
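Further: peak tail current of the secondary pulse compared with the same well before compound.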

human ether-à-go-go-related gene (hERG) potassium channel, sequence (Q12809 whole entry, looked up): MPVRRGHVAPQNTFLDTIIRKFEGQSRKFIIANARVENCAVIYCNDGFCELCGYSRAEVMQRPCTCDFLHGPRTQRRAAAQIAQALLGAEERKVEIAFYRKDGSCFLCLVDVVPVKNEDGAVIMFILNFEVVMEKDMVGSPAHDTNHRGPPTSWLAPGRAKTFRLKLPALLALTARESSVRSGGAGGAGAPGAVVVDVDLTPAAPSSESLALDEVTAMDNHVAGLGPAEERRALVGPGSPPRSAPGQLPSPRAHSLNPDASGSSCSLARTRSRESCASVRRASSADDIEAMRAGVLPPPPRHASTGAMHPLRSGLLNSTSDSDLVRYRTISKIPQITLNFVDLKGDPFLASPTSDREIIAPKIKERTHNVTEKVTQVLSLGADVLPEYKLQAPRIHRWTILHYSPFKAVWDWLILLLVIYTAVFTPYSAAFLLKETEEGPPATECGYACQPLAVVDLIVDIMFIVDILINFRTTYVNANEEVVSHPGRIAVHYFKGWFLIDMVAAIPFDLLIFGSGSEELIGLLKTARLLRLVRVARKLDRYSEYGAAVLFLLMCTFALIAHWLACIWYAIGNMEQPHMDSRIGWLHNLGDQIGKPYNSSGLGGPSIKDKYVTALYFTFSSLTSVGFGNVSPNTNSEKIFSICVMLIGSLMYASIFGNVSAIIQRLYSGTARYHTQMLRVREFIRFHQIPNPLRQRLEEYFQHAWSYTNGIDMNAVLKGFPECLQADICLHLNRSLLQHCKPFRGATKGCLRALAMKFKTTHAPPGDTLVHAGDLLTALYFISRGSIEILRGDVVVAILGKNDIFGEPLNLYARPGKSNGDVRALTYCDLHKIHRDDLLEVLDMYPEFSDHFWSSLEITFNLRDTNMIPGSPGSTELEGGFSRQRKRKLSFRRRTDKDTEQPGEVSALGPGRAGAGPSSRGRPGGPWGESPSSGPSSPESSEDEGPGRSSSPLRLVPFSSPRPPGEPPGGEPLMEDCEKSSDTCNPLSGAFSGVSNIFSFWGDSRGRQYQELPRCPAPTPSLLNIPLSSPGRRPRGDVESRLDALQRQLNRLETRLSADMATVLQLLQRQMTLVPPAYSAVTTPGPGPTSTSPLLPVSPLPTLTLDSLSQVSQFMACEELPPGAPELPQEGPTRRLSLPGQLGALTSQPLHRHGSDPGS

Compound	hERG current change (%, negative = inhibition) at 10uM [%]
Cc1cccc(NS(=O)(=O)c2csc(C(N)=O)c2)c1	8.92
O=C1CC(N2CCN(c3ccccn3)CC2)C(=O)N1CC(c1ccccc1)c1ccccc1 (stereo not drawn)	-64
Cc1ccc(/C=N/Nc2nc(C(C)(C)C)cs2)o1.Cl	-22.5
COc1ccc(CCN(C)C2CCCN(C(=O)Cn3cnnn3)C2)cc1OC (stereo not drawn)	10.2
CCOC(=O)C1CCN(C(=O)c2ccc(OCC(=O)Nc3cccc(C(F)(F)F)c3)c(OC)c2)CC1	-61.9
O=C(CSc1nc2c(cnn2-c2ccc(F)cc2)c(=O)[nH]1)N1CCCc2ccccc21	10.1
COc1ccccc1C(=O)Nc1ccc(OCC(=O)N2CCCCC2)cc1	-2.87
C/C(=N\NC(=O)c1cc(-c2cccnc2)nc2ccccc12)c1ccccc1O	0.355
CN1CCN(C2=NC(=O)/C(=C/c3ccccc3OS(=O)(=O)c3ccccc3)S2)CC1	-76.1
Cc1ccc2cc(/C=N/NC(=O)c3ccccc3[N+](=O)[O-])c(Cl)nc2c1	-5.33
Cc1ccc(S(=O)(=O)N2CCN(CC(=O)N/N=C\C(Cl)=C\c3ccccc3)CC2)cc1	-48
O=C1[C@@H]2[C@H](C(=O)N1Cc1cccnc1)[C@H]1C=C[C@@H]2C1	-3.89
c1ccc(CN(Cc2ccccc2)c2ncnc3c2nnn3Cc2ccccc2)cc1	7.63
COc1ccc(CCN(C)Cc2cccc3ccccc23)cc1OC	-73.8
COc1ccc(CCN(C)CC(=O)Nc2cc(C)nc3ccccc23)cc1OC.O=C(O)C(=O)O	5.34
O=C(CNc1cc(S(=O)(=O)N2CCCC2)ccc1OCC(F)(F)F)Nc1cc(Cl)cc(Cl)c1	6.5
CN(c1ccc(OCC(=O)NC2CCCC2)cc1)S(=O)(=O)c1cccs1	-80.6
CCCc1cc(-c2ccc3c(c2)COc2c4ccccc4nn2-3)on1	-21.4
CN1C(=O)N(C)c2ccc(Br)c3cccc1c23	23.5
O=[N+]([O-])c1cccc(S(=O)(=O)N/N=C/c2ccc(O)cc2)c1	1.14
CCOc1ccc(N2CC(C(=O)N3CCN(C(=O)c4ccco4)CC3)CC2=O)cc1 (stereo not drawn)	-63.4

Compound	hERG current change (%, negative = inhibition) at 10uM [%]
O=C(CSc1nc2ccc(NC(=O)C3CCCCC3)cc2s1)NCC1CCCO1 (stereo not drawn)	2.42
Cc1cc(C)c2nc(C(F)(F)F)nc(N3CCN(C(=O)c4ccco4)CC3)c2c1	6.1
CCN(CC)CCNC(=O)Cn1nc(-c2ccccc2)c2ccccc2c1=O	-31
NC(=O)C1CCCN(Cc2ccc(Cl)cc2)C1 (stereo not drawn)	0.421
Clc1cccc(C2Nc3cccc4cccc(c34)N2)c1Cl	16.2
O=C(NCc1ccc(F)cc1)c1ccc(CS(=O)Cc2ccccc2Cl)o1 (stereo not drawn)	-37.3
COc1ccccc1OCc1ccc(C(=O)Nc2ccccc2)cc1	11.1
COc1ccc(OC)c(/C=C/C(=O)N(C)CC(=O)Nc2ccc(N3CCOCC3)cc2)c1	-8.78
CCCc1nc2c([nH]1)c(=O)n(C)c(=O)n2C	15.8
COc1ccc(OC)c(/C=N/NC(=O)CSc2nnc(C)n2-c2ccccc2)c1	-12.4
CC(C)(C)CC(=O)Nc1nnc(SCC(=O)NC2CCCCC2)s1	-36.5
COc1ccc(CN2CCNC(=O)C2CC(=O)NCc2cn[nH]c2-c2ccccc2)c(F)c1 (stereo not drawn)	-1.07
COc1ccc(S(=O)(=O)NCCOc2ccccc2)cc1F	8.52
O=c1cc(-c2ccccc2)oc2ccc(O)cc12	-9.74
COc1ccccc1CNc1ncccn1.O=C(O)C(=O)O	23.6
CC(C)(C)C1CCC(OCC(O)CN2CCN(c3ccccc3)CC2)CC1.Cl (stereo not drawn)	1.42
O=C(Nc1ccc(Cl)cc1)OCc1cc(-c2ccccc2Cl)on1	7.51
CC1CCN(c2ccc3nnc(CCC(=O)NC(C)C)n3n2)CC1	2.67
Nc1c(/C=C2\C=Nc3ccccc32)c(=O)nc2sc(CC(=O)N3CCOCC3)nn12	17.2
Cc1ccc(-c2nn(-c3cccc(F)c3)cc2CN2CCN(c3ccccn3)CC2)o1	-26.5
CCN(CC)CCN1C(=O)Cn2c(C)c(C)c3cccc1c32.Cl	-52.4
